From PubChem
PABP1 MLLE inh: blocks PAM2 peptide binding to the PABP1 MLLE domain; AID 588489; P11940; GST-MLLE / FITC-PAM2 fluorescence polarization; 0.36% of 360,000 active; inhibition, % at 20 µM; in the data active means inhibition above about 35%, passing the limit was not always enough;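 further: plate controls were DMSO wells with GST-MLLE for no effect and wells lacking GST-MLLE protein for full effect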
PABP polyA inh: blocks human PABP binding to poly(A) RNA | P11940 | fluorescence polarization | inhibition, % at 35 µM | 1% of 290,000 active | AID 2014;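 further: calls also rest on retests at 20 µM and on dose response follow-up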
PERK inh: inhibitors of human PERK kinase; CHO PERK-DD fusion, SEAP luminescence translation reporter; inhibition, % at 5.6 µM; 0.17% of 220,000 active;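 active means inhibition above the mean inhibition of all tested compounds plus 3 SD, set separately per screening campaign, cut at about 2.9% in these data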;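 further: PERK kinase domain activated by AP20187 dimerizer at 100 nM; 0% = DMSO with dimerizer and 100% = rapamycin at 8.4 µM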
eIF4H inh: inhibitors of RNA binding by human eIF4H; Q15056; eIF4H fluorescence polarization binding assay; inhibition, % at 35 µM; 0.94% of 290,000 active; AID 2012;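 further: calls also rest on retests at 20 µM and on dose response follow-up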
PfM18AAP inh-1: blocks P. falciparum M18 aspartyl aminopeptidase | AID 1822 | recombinant PfM18AAP, H-Glu-NHMec fluorogenic cleavage | 1.2% of 290,000 active | inhibition, % at 7.35 µM;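 active means inhibition above the campaign mean inhibition over all tested compounds plus 3 SD, cut at about 28% in these data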;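 further: 0% = plate median of test compound wells and 100% = 2 mM ZnCl2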
eIF4E-4G inh: inhibitors of eIF4E and eIF4G interaction in translation initiation; P63073+Q04637; 0.37% of 220,000 active; inhibition, % at 21.7 µM; TR-FRET eIF4E-eIF4GI(517-606) binding, 2 h;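 active means inhibition above about 30%, limit read from the data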;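 further: 0% = full FRET control wells and 100% = background wells lacking eIF4GI fragment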
PfM18AAP inh-2: PfM18AAP inhibition, confirmation | shares compounds with PfM18AAP inh-1 | recombinant PfM18AAP, H-Glu-NHMec fluorogenic cleavage | inhibition, % at 7.35 µM | 28% of 2,400 active;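 active means mean inhibition over replicate wells above the hit cutoff set for the earlier primary screen, cut at about 29% in these data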;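 further: 0% = median of test compound wells and 100% = 2 mM ZnCl2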
CTSL1 confirm: Cathepsin L (human) inhibition, confirmation; purified cathepsin L1, Z-Leu-Arg-MCA fluorescence; 2,400 tested, under 10 active; inhibition, % at 5.96 µM; shares compounds with PfM18AAP inh-1;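 active means average inhibition across replicates above the hit cutoff set in the earlier primary screen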;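 further: 0% = median of test compound wells and 100% = Z-Phe-Ala-diazomethylketone 1 µM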
* hit, by the source's call; i = inactive; ? = inconclusive; . = no result shown; [ ] = another dose, or the depositor's remark. This is a sample that favours compounds with a hit; in the whole collection about 2.4% have one here. Unless noted, how the calls were made is not given here.

SMILES	PABP1 MLLE inh	PABP polyA inh	PERK inh	eIF4H inh	PfM18AAP inh-1	eIF4E-4G inh	PfM18AAP inh-2	CTSL1 confirm
CN(C)Cc1cc(C(C)(C)C)cc(C(C)(C)C)c1O	-14	-6	2	-5	-3	-1	.	.
COCCn1c(C)cc(C(=O)COC(=O)c2cccc(O)c2)c1C	-5	4	0	4	3	-10	.	.
CC(C)(C)c1ccc(O)c(N=Cc2cc3c(cc2[N+](=O)[O-])OCO3)c1	12	-4	.	21	36*	.	90*	1
Cc1cc2cc(CNS(=O)(=O)c3ccccc3)ccc2n1C	37	20	-1	18	-5	-5	.	.
Cc1ccccc1NC(=O)NNC(=O)c1ccc2ccccc2c1O	12	1	.	-11	34*	.	4	4
CN(C)c1ccc(/C=N\NC(=O)CC#N)cc1	-9	8	1	0	50*	3	-34	3
CN1CCc2c(sc3nc(SCC(=O)NCc4ccco4)n(-c4ccccc4)c(=O)c23)C1	-83	47	.	91	39*	.	-3	-1
CC(=O)Oc1cc2cccc(OC(C)=O)c(=O)c2c(OC(C)=O)c1OC(C)=O	15	44	1	?	53*	11	30*	-11
CC(=O)c1ccc(NC(=O)c2sc3nc(N4CCOCC4)c4c(c3c2N)CCCC4)cc1	14	-5	.	-6	43*	.	4	4
Cc1ccc(/C=C2\SC(=S)N(/N=C/c3cc([N+](=O)[O-])ccc3O)C2=O)o1	-30	-9	1	96	40*	15	-5	7
Cc1nc2ccccn2c1C(=O)NNC(=O)Nc1ccccc1	-12	0	.	-23	66*	.	67*	0
CC1CN(C(=O)/C=C/c2ccc(SC(F)F)cc2)CC(C)O1 (centres undefined)	13	-1	.	-14	-9	.	.	.
Cc1cc(N/N=C/c2ccc(O)cc2O)nc(-n2nc(C)cc2C)n1	-1	7	0	4	51*	3	33*	1
Cc1ccccc1NC(=S)N=Nc1c(O)n(C)c2ccc(S(=O)(=O)N3CCOCC3)cc12	30	-2	-2	5	6	-4	.	.
Cc1cc2oc(=O)sc2cc1NS(=O)(=O)c1cccc2cccnc12	11	-10	.	-10	26	.	.	.
CC(C)(CO)NC(=O)Nc1ccc(Cl)c(Cl)c1	3	5	1	1	-8	4	.	.
Cn1c(CNC(=O)c2ccc(F)cc2)cc2ccccc21	3	-6	.	2	-9	.	.	.
CC1=CC(=Nc2c(C)n(C)n(-c3ccccc3)c2=O)C=CC1=O	.	?	0	?	17	5	.	.
CCN(C(=O)CN1CCN(c2ccc(O)cc2)CC1)c1c(N)n(Cc2ccccc2)c(=O)[nH]c1=O	7	5	2	5	35*	4	1	-4
COc1cccc(C2C(C(=O)Nc3ccccc3)=C(C)N=c3s/c(=C/c4ccc(OCC(=O)O)cc4)c(=O)n32)c1 (centres undefined)	-11	-7	1	38	7	0	.	.
Cc1cccc(C(=O)NNC(=O)C2CCN(C(=O)OC(C)(C)C)CC2)c1	-5	9	.	-2	-1	.	.	.
NS(=O)(=O)c1ccc(NC(=S)NCc2ccc(Cl)cc2)cc1	17	4	2	-7	35*	35*	11	2
COc1cc([N+](=O)[O-])ccc1-c1ccc(/C=N/NC(N)=O)o1	-97	44*	1	65	44*	-5	-37	1
N#CC1=C(N)C(C#N)(C#N)[C@H](c2c(F)cccc2F)[C@H]2CC3(CC=C12)OCCO3	93	?	0	?	10	3	.	.
Cc1ccc(NC(=O)CN2C(=O)COc3ccc(S(=O)(=O)N4CCCC4)cc32)cc1C	-10	-1	.	-10	-1	.	.	.
SMILES	PABP1 MLLE inh	PABP polyA inh	PERK inh	eIF4H inh	PfM18AAP inh-1	eIF4E-4G inh	PfM18AAP inh-2	CTSL1 confirm
CC(=O)NC12CC3CC(C1)CC(C(=O)N1CCN(S(=O)(=O)c4cccc(C(F)(F)F)c4)CC1)(C3)C2	0	.	.	.	.	.	.	.
COc1ccc(-c2cc(C(F)(F)F)nc(-n3ccnc3)n2)cc1	-2	9	0	-10	1	2	.	.
O=C(CSc1ncn[nH]1)OCN1C(=O)c2ccccc2C1=O	9	-8	2	5	85*	13	88*	-13
CN(C)CCNC(=O)C1CCN(S(=O)(=O)c2ccc3ccccc3c2)CC1	-6	-8	.	-6	7	.	.	.
Cc1nnc(NNS(=O)(=O)c2ccc(Cl)cc2)[nH]c1=O	13	1	0	1	72*	0	60*	-9
COc1ccc(-n2c(Cn3nnc4ccccc43)n[nH]c2=S)cc1	-8	20	0	6	38*	16	11	0
COc1ccc(N(CC(=O)NCc2cccs2)S(=O)(=O)c2c(C)n[nH]c2C)cc1	-4	-3	1	-14	5	-1	.	.
CCN(CCCNC(=O)C1CCC(=O)N1Cc1ccccc1Cl)c1cccc(C)c1 (centres undefined)	-4	-3	0	-2	37*	0	-23	-1
CS(=O)(=O)c1ccc2c(c1)sc1nc(=O)c(/C=C3/C=CC(=O)C(O)=C3)c(N)n12	-146	?	0	?	58*	9	62*	1
CSCCC(NC(=O)c1ccccc1Br)C(=O)N1CCN(C/C=C/c2ccccc2)CC1 (centres undefined)	-2	.	.	.	.	.	.	.
COC(=O)CNC(c1ccccc1)c1cc(Br)ccc1NC(C)=O (centres undefined)	12	-15	-1	-3	1	0	.	.
Cc1ccc(C(=O)Nn2cnnc2)c(Cl)c1	2	2	.	-9	49*	.	42*	-6
COc1ccc(/C=C(\NC(=O)c2ccco2)C(=O)N2CCCCC2)cc1	-11	-1	.	-10	0	.	.	.
Cc1ccc(NC(=S)c2ccc3ccccc3n2)c(C)c1	36*	1	.	-3	42*	.	-1	2
N#Cc1cc(-c2ccccc2)nc(NN)n1	9	0	-1	-4	43*	7	31*	7
O=Cc1ccc(O)c(O)c1	-2	-11	2	-6	48*	-4	31*	-1
O=C(/C=C/c1ccccc1)Nn1cnnc1	4	-6	0	-2	80*	2	70*	1
CCc1cc(=O)oc2c(CNCc3c(F)cccc3Cl)c(O)ccc12	-17	-6	.	-3	0	.	.	.
O=C(N/N=C/c1cccnc1)c1cc(O)c(O)c(O)c1	21	16	.	16	40*	.	6	-3
COc1ccc(OC)c(-c2c3cc(O)c(=O)cc-3oc3cc(O)c(O)cc23)c1	i	4	0	?	45*	51*[fluorescence artefact?]	26	4
COCCCNC(=S)NNC(=S)Nc1ccc(OC)cc1	19	0	0	-3	49*	-2	-2	-4
CC1CCN(C(=O)C2CCC(CNS(=O)(=O)c3ccc4c(c3)C(C)(C)C(=O)N4C)CC2)CC1 (centres undefined)	5	.	.	.	.	.	.	.
